Screening data as filed in PubChem.
This is a sample that favours compounds with a hit; in the whole collection about 19% have one here.
VP16 counter – inhibits Gal4-VP16 luciferase reporter, ROR gamma counter-screen; 310,000 compounds, 3.5% hits; Drosophila S2 Gal4-VP16 UAS-luciferase, luminescence, 20 h; Potency, µM (highest dose often 53.6 µM), usual class: inhibitors;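 also: Gal4-VP16 expression switched on by copper sulfate through the metallothionein promoter; nearly all actives have a fitted effect of over 50% in size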
DT40 TDP1 CPT – growth inhibition of DT40 Tdp1-/-;hTDP1 cells with camptothecin (screen for TDP1 inhibitors). AID 686979. Potency, µM (doses to about 46.2 µM), usual class: inhibitors. 420,000 compounds, 12% hits. chicken DT40 Tdp1-/-;hTDP1 cells + 20 nM CPT, ATP luminescence, 48 h; also: nearly all actives have a fitted effect of over 55% in size
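Chicken DT40 Tdp1-/- cells stably complemented with human TDP1 were seeded at 400 cells/well in medium containing 20 nM camptothecin, exposed to pin-transferred compounds, and grown at 37 °C for at least 48 hr. Viability was read as ATP luminescence.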
RORg inh – inhibitors of mouse ROR gamma transcriptional activity. Drosophila S2 Gal4-RORgamma UAS-luciferase reporter, 20 h. 310,000 compounds, 5.4% hits. Potency, µM (top dose mostly 53.6 µM), hits mostly inhibitors. P51450; also: nearly all actives have a fitted effect of over 60% in size
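ROR gamma transcriptional activity was tracked as Gal4-UAS luciferase output in stably transfected Drosophila Schneider cells, with compound added 1 hr before 700 uM copper sulfate induction and a 20 hr ambient-temperature incubation.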
DT40 TDP1 no CPT – qHTS for Inhibitors of human tyrosyl-DNA phosphodiesterase 1 (TDP1): qHTS in cells in absence of CPT; DT40 Tdp1-/- hTDP1 cells, no CPT, ATP luminescence, 48 h; Potency, µM (series often up to 46.2 µM), usual class: inhibitors; 420,000 compounds, 15% hits; AID 686978, 2013; also: nearly all actives have a fitted effect of over 55% in size
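Readout: luminescence from CellTiter-Glo after 30 min in the dark at RT. Cells: DT40 Tdp1-/- with stable hTDP1, 400/well. Exposure: compounds alone, ≥48 hr, 37 °C.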
TDP1 block – inhibitors of human tyrosyl-DNA phosphodiesterase TDP1. Q9NUW8. recombinant TDP1, AlphaScreen DNA substrate cleavage. Potency, µM (doses to about 130 µM), hits mostly inhibitors. 350,000 compounds, 0.28% hits. AID 485290; also: nearly all actives have a fitted effect of over 40% in size
Target sequence (Q9NUW8 whole entry, looked up): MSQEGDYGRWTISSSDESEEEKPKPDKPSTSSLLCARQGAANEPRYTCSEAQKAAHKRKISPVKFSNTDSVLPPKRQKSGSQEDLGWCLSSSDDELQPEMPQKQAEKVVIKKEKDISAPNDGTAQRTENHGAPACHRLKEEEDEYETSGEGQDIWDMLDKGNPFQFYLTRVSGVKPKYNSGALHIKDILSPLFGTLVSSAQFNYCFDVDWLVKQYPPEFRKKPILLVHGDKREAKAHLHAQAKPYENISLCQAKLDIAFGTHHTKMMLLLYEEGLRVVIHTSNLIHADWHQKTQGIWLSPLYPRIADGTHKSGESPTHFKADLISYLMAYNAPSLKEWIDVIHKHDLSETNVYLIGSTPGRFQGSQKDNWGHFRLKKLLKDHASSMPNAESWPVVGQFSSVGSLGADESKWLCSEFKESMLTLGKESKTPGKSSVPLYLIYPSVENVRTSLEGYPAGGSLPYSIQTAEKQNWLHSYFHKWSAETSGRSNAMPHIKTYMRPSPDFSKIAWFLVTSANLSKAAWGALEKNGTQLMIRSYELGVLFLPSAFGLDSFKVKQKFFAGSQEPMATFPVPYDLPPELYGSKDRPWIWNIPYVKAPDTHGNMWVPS
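E. coli-derived human Tdp1, 1 nM final. Cpd preinc 15 min RT; substrate 15 nM final, 5 min RT; AS bead mix 10 ug/ml final, 10 min RT. Signal loss = tyrosine-FITC cleavage. No-enzyme wells = max signal.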
A number is an active result; n = inactive; u = inconclusive; x = no result shown; [ ] = another dose, or the depositor's remark. Calls follow the shape of the dose curve; as a rule, active = well fitted curve in the direction sought with a large enough effect; inconclusive = small, poorly fitted or top-dose-only effect, or another doubt; inactive = no such curve, though single readings can be large; an effect the other way counts as inactive or inconclusive.

SMILES	VP16 counter	DT40 TDP1 CPT	RORg inh	DT40 TDP1 no CPT	TDP1 block
CC(C)n1nnnc1SCC(=O)Nc1ccccc1N1CCOCC1	n	n	n	n	n
COCc1nnc(NC(=O)c2ccc(S(=O)(=O)N(CC(C)C)CC(C)C)cc2)o1	2.51µM	u	0.631µM	u	n
COc1ccc(CNC(=O)CCS(=O)(=O)c2ccc3c(c2)CC(C)N3C(=O)C2CC2)cc1 (stereo not drawn)	n	15µM	n	3.7µM	n
S=C(Nc1cc(Cl)ccc1Cl)Nn1cnnc1	n	n	n	u	x
CCn1c(SCC(=O)Nc2cccnc2Cl)nnc1-c1ccccc1	n	n	n	n	n
CC(=O)c1c(C)[nH]c(C(=O)CN2CCN(S(=O)(=O)c3ccccc3[N+](=O)[O-])CC2)c1C	x	21µM	x	13µM	n
C[C@@H]1CN([C@@H](C)CO)C(=O)c2cc(C#Cc3cccc(F)c3)cnc2O[C@H]1CN(C)C(=O)C1CCCCC1	x	n	x	u	x
COc1cccc(-c2cnc(C(O)c3ccc(CN4CCCC4)cc3)[nH]2)c1 (stereo not drawn)	x	n	x	n	x
Cc1cc(=O)[nH]c(SCC(=O)Nc2ccccc2C)n1	n	n	n	n	n
Cc1ccc(OCC(=O)Nc2cccc(-c3nc4ccccc4s3)c2)cc1	x	u	x	u	n
Cc1ccc(S(=O)(=O)NCCC(=O)N2CCN(Cc3ccccc3)CC2)cc1	n	n	n	n	n
Cc1nc2nc(C)c(CCC(=O)NC(C)c3ccc4c(c3)OCCO4)c(C)n2n1 (stereo not drawn)	n	n	n	n	n
O=C(Nc1ccc(Cl)cc1)Nc1ccc(N2CCOCC2)cc1	n	u	n	18.4µM	n
Cc1cc(Br)ccc1Nc1nc(N)nc(N)c1N=O	x	10µM	x	u	x
Cc1ccc(C)c(NC(=O)CSc2n[nH]c(-c3ccccn3)n2)c1	u	23µM	6.3µM	18µM	n[0.0935 µM]
COc1cc(OC)cc(-c2nc(-c3ccccc3OC)no2)c1	n	u	n	u	n
COc1ccc(C2/C=C\CC(NC(=O)OCC3c4ccccc4-c4ccccc43)CC(=O)N2Cc2cccc(F)c2)cc1 (stereo not drawn)	n	x	n	x	n
Cc1ccc(-n2ncc(C(=O)NCc3ccccn3)c2C2CCN(C(=O)OC(C)(C)C)CC2)c(C)c1	x	u	x	21µM	n
c1ccc(C(c2ccccc2)N2CCCC3(CCNCC3)C2)cc1	n	9.2µM	n	6.5µM	x
COc1cccc(OC)c1C(=O)OCc1c(-c2ccccc2)ncc2ccccc12	x	21µM	x	18µM	n
CCc1ccc(-c2nc(CCl)cs2)cc1	n	12µM	u	u	n
CCN(CC)S(=O)(=O)c1ccc(C(=O)Nc2cc(C)on2)cc1	n	n	n	n	x
COC(=O)c1sccc1NC(=S)Nc1cccc(F)c1	u	n	17.8µM	n	n
C=CCOC(=O)Nc1nc(CCNC(=O)OCc2ccccc2)c(C(=O)OC)s1	x	n	x	n	x
C[C@H](NC(=O)c1nc[nH]c1C(=O)NCc1ccccc1)C(=O)OC(C)(C)C	n	u	n	u	n
SMILES	VP16 counter	DT40 TDP1 CPT	RORg inh	DT40 TDP1 no CPT	TDP1 block
COc1cc(OC)c2c(=O)cc(-c3ccccc3)oc2c1	n	21µM	n	u	n
O=C(O)CC(Cc1ccccc1)C(=O)NCC12CC3CC(CC(C3)C1)C2 (stereo not drawn)	u	n	n	n	n
COc1cccc(CC(=O)Nc2ccc3c(c2)c(=O)n(C)n3-c2ccc(C(C)(C)C)cc2)c1	x	25.9µM	x	u	x
O=C(COc1ccc(-c2nnco2)cc1)NC1CCS(=O)(=O)C1 (stereo not drawn)	x	n	x	n	n
CCCCNCCCOc1ccc(C)cc1Br	n	18µM	n	16µM	n
CC1=Nc2ccccc2N=C(NC(=O)CSc2nnnn2-c2ccccc2)C1c1ccccc1 (stereo not drawn)	n	u	n	29.1µM	n
CCNC(=O)Nc1ccc2c(c1)c(=O)n(C)n2Cc1ccc(Cl)cc1	x	n	x	n	x
O=C1C2CC=CCC2C(=O)N1c1ccc(N2CCN(c3ccccn3)CC2)c([N+](=O)[O-])c1 (stereo not drawn)	4.5µM	u	n	16µM	n
NNC(=O)c1cc2ccccc2cc1NS(=O)(=O)c1ccccc1	u	n	20µM	n	x
